Test results published in PubChem BioAssay (EPA / NIEHS).
Where “and” joins values, the source holds several entries; their conditions need not be identical. Equal values may be shown once. Inconclusive results are not listed. A structure can be active in one record and inactive in another. Calls of active or inactive are those of the source. How the source made its calls, unless noted: active means hit-call score of the fitted dose curve at least 0.9, where 1 is the maximum; inconclusive means response in the unintended direction; inactive means score below 0.9.

Key:
[1] = target: Agonist Androgen Response Element (ARE), AR (gene 367) (UniProt P10275); test: OT_AR_ARELUC_AG_1440: Odyssey Thera (OT) 24-hour CHO-K1 Luciferase Assay for Agonist Androgen Response Element (ARE) (AID 2283379)
Sequence of Agonist Androgen Response Element (ARE), AR (gene 367) (P10275 whole entry, looked up): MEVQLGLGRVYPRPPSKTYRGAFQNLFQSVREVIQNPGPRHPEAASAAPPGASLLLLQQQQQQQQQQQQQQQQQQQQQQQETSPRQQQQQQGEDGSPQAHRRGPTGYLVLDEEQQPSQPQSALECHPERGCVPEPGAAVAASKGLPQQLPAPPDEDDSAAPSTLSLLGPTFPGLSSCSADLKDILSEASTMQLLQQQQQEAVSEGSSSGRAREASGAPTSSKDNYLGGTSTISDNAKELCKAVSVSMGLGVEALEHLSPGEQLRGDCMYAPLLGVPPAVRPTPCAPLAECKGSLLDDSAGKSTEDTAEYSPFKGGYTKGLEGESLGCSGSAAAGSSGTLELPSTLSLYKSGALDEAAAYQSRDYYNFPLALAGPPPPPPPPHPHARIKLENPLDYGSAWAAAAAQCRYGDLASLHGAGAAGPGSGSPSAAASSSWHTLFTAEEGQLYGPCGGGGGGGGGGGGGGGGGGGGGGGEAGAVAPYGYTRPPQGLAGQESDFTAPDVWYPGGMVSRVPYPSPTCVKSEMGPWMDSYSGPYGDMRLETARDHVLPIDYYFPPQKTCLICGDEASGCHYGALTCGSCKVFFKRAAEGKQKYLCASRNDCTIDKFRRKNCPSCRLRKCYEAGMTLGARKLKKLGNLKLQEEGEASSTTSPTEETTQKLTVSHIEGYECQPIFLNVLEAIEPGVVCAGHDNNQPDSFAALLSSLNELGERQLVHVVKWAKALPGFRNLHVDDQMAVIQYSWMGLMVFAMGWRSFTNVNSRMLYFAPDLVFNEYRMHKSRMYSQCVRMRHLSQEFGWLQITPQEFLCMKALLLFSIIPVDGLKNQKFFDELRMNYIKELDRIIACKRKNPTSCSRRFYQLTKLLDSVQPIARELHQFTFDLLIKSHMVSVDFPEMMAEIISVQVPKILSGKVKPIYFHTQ
Outline: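 Gain-of-signal reporter endpoint: cells (CHO-K1, hamster) are treated 24 h, luciferin/ATP reagent added, and luminescence compared with DMSO baseline.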

[2] = target: Estrogen receptor beta (Homo sapiens) (UniProt Q92731); test: OT_ER_ERbERb_1440: Odyssey Thera (OT) 24-hour HEK293T Protein-Complementation Assay for Estrogen Receptor-beta/-beta Homodimer (AID 2283380);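 further: scored as signal increase over DMSO baseline for both agonists and antagonists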
Sequence of Estrogen receptor beta (Homo sapiens) (Q92731 whole entry, looked up, the tested form may be a part): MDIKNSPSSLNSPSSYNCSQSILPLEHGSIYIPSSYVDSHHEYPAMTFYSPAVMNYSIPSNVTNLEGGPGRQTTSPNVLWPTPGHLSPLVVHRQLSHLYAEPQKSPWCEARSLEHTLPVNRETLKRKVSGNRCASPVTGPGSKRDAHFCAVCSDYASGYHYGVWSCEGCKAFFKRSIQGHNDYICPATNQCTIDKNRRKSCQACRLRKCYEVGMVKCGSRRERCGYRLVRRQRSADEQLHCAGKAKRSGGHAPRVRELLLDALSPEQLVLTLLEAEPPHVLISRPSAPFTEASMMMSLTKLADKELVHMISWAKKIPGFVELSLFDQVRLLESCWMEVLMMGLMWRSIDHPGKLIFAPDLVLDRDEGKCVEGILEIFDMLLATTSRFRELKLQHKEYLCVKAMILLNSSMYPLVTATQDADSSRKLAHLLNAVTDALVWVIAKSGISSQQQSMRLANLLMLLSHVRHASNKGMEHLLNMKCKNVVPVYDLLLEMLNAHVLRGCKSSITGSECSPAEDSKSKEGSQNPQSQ
Outline: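 HEK293T cells stably expressing ER beta LBD (aa 310-547) homodimer fragment-complementation reporter, dosed 24 h. Cells formaldehyde-fixed, Draq5-stained; gain in nuclear (agonist) or nuclear plus cytoplasmic (antagonist) fluorescence versus DMSO read by laser scanning cytometry.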

[3] = target: Bile acid receptor (Homo sapiens) (UniProt Q96RI1); test: OT_FXR_FXRSRC1_0480: Odyssey Thera (OT) 8-hour HEK293T Protein-Complementation Assay for Farnesoid X receptor/SRC-1 Co-activator (AID 2283383)
Sequence of Bile acid receptor (Homo sapiens) (Q96RI1 whole entry, looked up, the tested form may be a part): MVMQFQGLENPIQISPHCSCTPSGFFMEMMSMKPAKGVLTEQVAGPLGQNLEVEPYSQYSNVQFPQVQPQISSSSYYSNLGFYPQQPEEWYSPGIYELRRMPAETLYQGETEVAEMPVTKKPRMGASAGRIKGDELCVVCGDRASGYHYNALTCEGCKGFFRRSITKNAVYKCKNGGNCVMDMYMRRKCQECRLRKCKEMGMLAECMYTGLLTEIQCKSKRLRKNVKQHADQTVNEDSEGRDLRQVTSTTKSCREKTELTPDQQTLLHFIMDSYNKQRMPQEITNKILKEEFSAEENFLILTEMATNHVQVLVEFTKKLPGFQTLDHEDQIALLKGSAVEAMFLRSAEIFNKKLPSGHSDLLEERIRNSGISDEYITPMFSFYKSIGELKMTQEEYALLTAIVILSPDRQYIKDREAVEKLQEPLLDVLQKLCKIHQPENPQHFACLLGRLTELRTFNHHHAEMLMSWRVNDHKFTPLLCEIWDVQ
Outline: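 Fluorescence intensity read-out, 8 h post-dose, HEK293T protein-fragment complementation; FXR bait and SRC-1 prey each linked to reporter fragments. Activity scored as signal increase over DMSO negative control.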

[4] = target: Bile acid receptor (Homo sapiens) (UniProt Q96RI1); test: OT_FXR_FXRSRC1_1440: Odyssey Thera (OT) 24-hour HEK293T Protein-Complementation Assay for Farnesoid X receptor/SRC-1 Co-activator (AID 2283384)
Outline: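 Fluorescence readout, 24 h post-dose, HEK293T; FXR and SRC-1 fused to complementary reporter fragments, association reconstitutes signal. Positive-direction fit vs DMSO baseline.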

[5] = target: Retinoic acid receptor RXR-alpha (Homo sapiens) (UniProt P19793); test: OT_NURR1_NURR1RXRa_0480: Odyssey Thera (OT) 8-hour HEK293T Protein Complementation Assay for Nurr1/retinoid X receptor (RXR) (AID 2283385)
Sequence of Retinoic acid receptor RXR-alpha (Homo sapiens) (P19793 whole entry, looked up, the tested form may be a part): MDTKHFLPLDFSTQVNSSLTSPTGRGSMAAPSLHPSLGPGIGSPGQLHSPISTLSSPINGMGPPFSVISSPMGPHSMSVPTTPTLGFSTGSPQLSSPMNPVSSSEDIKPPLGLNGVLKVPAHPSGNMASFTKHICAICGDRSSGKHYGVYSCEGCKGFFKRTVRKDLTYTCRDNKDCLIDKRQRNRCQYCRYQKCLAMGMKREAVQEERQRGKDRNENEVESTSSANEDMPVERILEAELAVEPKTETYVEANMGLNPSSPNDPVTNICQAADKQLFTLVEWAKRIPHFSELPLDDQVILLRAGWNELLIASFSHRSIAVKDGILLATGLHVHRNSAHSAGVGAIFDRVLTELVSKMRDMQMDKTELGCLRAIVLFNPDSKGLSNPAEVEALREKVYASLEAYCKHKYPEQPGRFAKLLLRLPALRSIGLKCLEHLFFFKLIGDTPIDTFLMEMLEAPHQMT
Outline: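 Read-out: fluorescence from protein-fragment complementation between Nurr1 and RXRα in human HEK293T cells, 8 h after dosing. DMSO served as negative control; increased signal counted as activity.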

[6] = target: rat Serotonin Transporter (SERT), Slc6a4 (gene 25553) (UniProt P31652); test: NVS_TR_rSERT: NovaScreen (NVS) Transporter Assay for rat Serotonin Transporter (SERT) (AID 2283375)
Sequence of rat Serotonin Transporter (SERT), Slc6a4 (gene 25553) (P31652 whole entry, looked up): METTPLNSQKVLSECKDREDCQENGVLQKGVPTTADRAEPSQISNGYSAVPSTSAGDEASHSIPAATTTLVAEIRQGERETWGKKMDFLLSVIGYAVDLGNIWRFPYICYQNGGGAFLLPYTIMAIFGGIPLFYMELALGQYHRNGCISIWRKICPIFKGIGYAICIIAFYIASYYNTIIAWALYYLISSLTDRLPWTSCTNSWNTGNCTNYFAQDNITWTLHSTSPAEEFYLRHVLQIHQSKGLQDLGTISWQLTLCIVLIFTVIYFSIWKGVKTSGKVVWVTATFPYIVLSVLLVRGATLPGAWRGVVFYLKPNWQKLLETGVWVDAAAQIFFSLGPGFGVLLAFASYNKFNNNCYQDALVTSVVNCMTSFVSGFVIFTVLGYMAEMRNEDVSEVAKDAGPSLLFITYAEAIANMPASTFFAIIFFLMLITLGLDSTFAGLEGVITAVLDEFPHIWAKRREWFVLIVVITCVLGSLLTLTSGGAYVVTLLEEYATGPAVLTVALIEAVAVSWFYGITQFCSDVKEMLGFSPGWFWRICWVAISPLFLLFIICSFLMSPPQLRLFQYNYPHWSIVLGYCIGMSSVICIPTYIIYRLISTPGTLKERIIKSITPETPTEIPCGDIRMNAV
Outline: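 Rat forebrain membranes; radioligand displacement at SERT read by filter-based scintillation counting, 1 h after dosing. Screened in duplicate at 25 uM, actives then run in concentration series; loss of signal versus DMSO baseline.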

[7] = target: Estrogen receptor (Homo sapiens) (UniProt P03372); test: OT_ERa_GFPERaERE_0480: Odyssey Thera (OT) 8-hour HeLa Transcription Induction Assay for Estrogen Receptor (AID 2283381; active means hit-call score of the fitted dose curve at least 0.9, where 1 is the maximum; inactive means score below 0.9)
Sequence of Estrogen receptor (Homo sapiens) (P03372 whole entry, looked up): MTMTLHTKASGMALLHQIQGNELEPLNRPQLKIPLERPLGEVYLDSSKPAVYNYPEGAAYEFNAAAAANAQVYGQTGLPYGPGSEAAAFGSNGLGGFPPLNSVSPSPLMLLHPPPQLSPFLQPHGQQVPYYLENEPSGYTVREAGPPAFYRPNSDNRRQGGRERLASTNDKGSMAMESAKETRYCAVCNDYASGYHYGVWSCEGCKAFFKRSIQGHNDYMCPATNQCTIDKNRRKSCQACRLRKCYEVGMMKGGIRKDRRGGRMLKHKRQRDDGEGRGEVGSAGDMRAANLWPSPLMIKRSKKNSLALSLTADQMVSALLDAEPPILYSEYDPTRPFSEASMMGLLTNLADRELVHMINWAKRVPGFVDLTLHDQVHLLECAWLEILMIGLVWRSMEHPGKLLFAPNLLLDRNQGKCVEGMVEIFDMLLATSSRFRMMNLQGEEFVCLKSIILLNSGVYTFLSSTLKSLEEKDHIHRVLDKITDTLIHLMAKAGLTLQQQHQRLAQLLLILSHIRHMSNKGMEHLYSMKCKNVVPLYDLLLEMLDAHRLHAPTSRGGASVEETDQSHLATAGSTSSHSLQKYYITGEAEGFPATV
Outline: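 GFP-ERE reporter, HeLa, 8 h exposure. Readout: fluorescence microscopy, high-content image analysis. Fit direction positive vs DMSO negative control.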

[8] = target: Estrogen receptor (Homo sapiens) (UniProt P03372); test: OT_ERa_GFPERaERE_0120: Odyssey Thera (OT) 2-hour HeLa Transcription Induction Assay for Estrogen Receptor (AID 2283382)
Outline: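 Fluorescence microscopy read-out: inducible fluorescent protein reporter in HeLa cells, imaged 2 h post-dose. Signal increase over DMSO negative control fitted as single primary endpoint via high content image analysis.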

[9] = target: human Norepinephrine Transporter (NET), SLC6A2 (gene 6530) (UniProt P23975); test: NVS_TR_hNET: NovaScreen (NVS) Transporter Assay for human Norepinephrine Transporter (NET) (AID 2283377);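 further: cell-free membrane protein extracted from CHO cells expressing human NET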;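 on AC50: displacement of radioligand from human NET seen as loss of scintillation signal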
Sequence of human Norepinephrine Transporter (NET), SLC6A2 (gene 6530) (P23975 whole entry, looked up): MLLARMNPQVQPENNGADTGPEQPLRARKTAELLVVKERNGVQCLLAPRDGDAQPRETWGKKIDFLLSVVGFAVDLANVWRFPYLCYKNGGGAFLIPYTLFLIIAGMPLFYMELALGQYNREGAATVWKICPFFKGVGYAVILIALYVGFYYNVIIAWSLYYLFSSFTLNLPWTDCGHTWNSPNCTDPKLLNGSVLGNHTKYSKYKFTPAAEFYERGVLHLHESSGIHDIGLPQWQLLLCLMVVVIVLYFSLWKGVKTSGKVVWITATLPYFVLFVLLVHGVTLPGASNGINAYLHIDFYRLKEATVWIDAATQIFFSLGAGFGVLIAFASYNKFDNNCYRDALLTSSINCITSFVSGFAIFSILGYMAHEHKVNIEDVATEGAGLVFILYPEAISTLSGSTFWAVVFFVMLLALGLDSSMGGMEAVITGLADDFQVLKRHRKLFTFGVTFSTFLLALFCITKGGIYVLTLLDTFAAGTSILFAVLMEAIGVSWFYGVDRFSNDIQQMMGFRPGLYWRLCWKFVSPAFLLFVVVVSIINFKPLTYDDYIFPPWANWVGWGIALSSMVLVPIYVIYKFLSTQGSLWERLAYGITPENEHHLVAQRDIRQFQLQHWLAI
Outline: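 CHO cell extracts expressing the transporter; tritiated or iodinated tracer displaced competitively; filtration plus scintillation readout at 1 h. Single-point duplicates at 25 uM, concentration series for follow-up; activity = signal drop relative to DMSO.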

[10] = target: Norway rat Vesicular Monoamine Transporter (VMAT2), neurotransmitter transporter, Slc18a2 (gene 25549) (UniProt Q01827); test: NVS_TR_rVMAT2: NovaScreen (NVS) Transporter Assay for Norway rat Vesicular Monoamine Transporter (VMAT2), neurotransmitter transporter (AID 2283376);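 further: actives lower the bound radioligand signal below the DMSO level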
Sequence of Norway rat Vesicular Monoamine Transporter (VMAT2), neurotransmitter transporter, Slc18a2 (gene 25549) (Q01827 whole entry, looked up): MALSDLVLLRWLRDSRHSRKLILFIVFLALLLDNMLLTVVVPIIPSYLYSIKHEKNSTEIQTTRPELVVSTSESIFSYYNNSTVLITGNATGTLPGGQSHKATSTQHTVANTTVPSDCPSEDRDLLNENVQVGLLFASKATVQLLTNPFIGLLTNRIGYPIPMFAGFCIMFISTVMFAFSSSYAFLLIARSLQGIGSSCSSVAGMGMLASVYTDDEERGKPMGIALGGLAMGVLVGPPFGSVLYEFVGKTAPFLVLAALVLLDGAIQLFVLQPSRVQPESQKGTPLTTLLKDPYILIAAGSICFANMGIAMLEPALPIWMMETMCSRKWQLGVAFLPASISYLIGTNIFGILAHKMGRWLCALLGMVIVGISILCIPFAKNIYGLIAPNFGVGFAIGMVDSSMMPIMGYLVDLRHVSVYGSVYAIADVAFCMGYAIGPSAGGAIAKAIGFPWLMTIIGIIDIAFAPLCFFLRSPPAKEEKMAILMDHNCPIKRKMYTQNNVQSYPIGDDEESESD
Outline: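 Filter-based scintillation counting of radioligand bound to rat forebrain-derived VMAT2 protein, cell-free, 1 h post-dose. Signal loss relative to DMSO control scored; single-concentration duplicate screen (25 uM) followed by concentration-response testing of actives.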

Compound: CCCSP(=O)(OCC)SCCC
- outcome [1]: inactive
- outcome [2]: inactive
- outcome [3]: inactive
- outcome [4]: inactive
- outcome [5]: inactive

Compound: Cc1ccn2nc(S(=O)(=O)Nc3c(F)cccc3F)nc2n1
- outcome [2]: inactive
- outcome [3]: inactive
- outcome [4]: inactive
- outcome [5]: inactive

Compound: CSc1nnc(C(C)(C)C)c(=O)n1N
- outcome [2]: inactive
- outcome [3]: inactive
- outcome [4]: inactive
- outcome [5]: inactive

Compound: N#CSCSC#N
- outcome [2]: inactive
- AC50 [3]: 11.4 µM (active)

Compound: CC(C)=CC1C(C(=O)OCN2C(=O)C3=C(CCCC3)C2=O)C1(C)C (stereo unspecified)
- outcome [6]: inactive
- outcome [1]: inactive
- outcome [5]: inactive

Compound: CCOP(=S)(OCC)Oc1ccc([N+](=O)[O-])cc1
- AC50 [6]: 8.93 µM (active)
- outcome [5]: inactive

Compound: CCCCOC(=O)c1ccccc1C(=O)O
- outcome [1]: inactive
- outcome [2]: inactive
- outcome [3]: inactive
- outcome [4]: inactive
- outcome [5]: inactive

Compound: CCc1cccc(CC)c1N(COC)C(=O)CCl
- outcome [2]: inactive
- outcome [7]: inactive
- outcome [8]: inactive
- outcome [3]: inactive
- outcome [4]: inactive
- outcome [5]: inactive

Compound: CC(C)N(C(=O)SCC(Cl)=C(Cl)Cl)C(C)C
- outcome [6]: inactive
- outcome [2]: inactive
- AC50 [3]: 21.9 µM (active)
- AC50 [4]: 80.5 µM (active)
- AC50 [5]: 74.3 µM (active) and 85 µM (active)

Compound: CC(Oc1cccc(Cl)c1)C(=O)O (stereo unspecified)
- outcome [9]: inactive
- outcome [2]: inactive
- outcome [3]: inactive
- outcome [4]: inactive
- outcome [5]: inactive

Compound: C[Si](Cn1cncn1)(c1ccc(F)cc1)c1ccc(F)cc1
- AC50 [10]: 14.1 µM (active)
- AC50 [9]: 2.86 µM (active)
- outcome [2]: inactive
- AC50 [3]: 13 µM (active)
- outcome [4]: inactive
- outcome [5]: inactive

Compound: C[N+]1(C)CCCCC1
- outcome [1]: inactive
- outcome [2]: inactive
- outcome [5]: inactive

Compound: COc1ccc(C(=CC(=O)N2CCOCC2)c2ccc(Cl)cc2)cc1OC
- outcome [6]: inactive
- outcome [2]: inactive
- AC50 [3]: 31.5 µM (active)
- AC50 [4]: 76.3 µM (active)
- outcome [5]: inactive

Compound: Nc1c(Cl)cc([N+](=O)[O-])cc1Cl
- AC50 [6]: 3.3 µM (active)
- outcome [1]: inactive
- outcome [2]: inactive
- outcome [7]: inactive
- outcome [8]: inactive
- outcome [3]: inactive
- outcome [5]: inactive

Compound: CNC(=O)ON=C(SC)C(=O)N(C)C
- outcome [1]: inactive
- outcome [2]: inactive
- outcome [7]: inactive
- outcome [8]: inactive
- outcome [5]: inactive

Compound: CC(C)[C@H](C(=O)O[C@H](C#N)c1cccc(Oc2ccccc2)c1)c1ccc(Cl)cc1
- outcome [2]: inactive

Compound: CC[C@H](C)[C@H]1O[C@]2(C=C[C@@H]1C)C[C@@H]1C[C@@H](C/C=C(\C)[C@@H](O[C@H]3C[C@H](OC)[C@@H](O[C@H]4C[C@H](OC)[C@@H](NC)[C@H](C)O4)[C@H](C)O3)[C@@H](C)/C=C/C=C3\CO[C@@H]4[C@H](O)C(C)=C[C@@H](C(=O)O1)[C@]34O)O2
- AC50 [10]: 4.68 µM (active)
- AC50 [9]: 5.29 µM (active)
- AC50 [7]: 17.9 µM (active)
- outcome [8]: inactive

Compound: CCCCOC(=O)[C@@H](C)Oc1ccc(Oc2ccc(C#N)cc2F)cc1
- outcome [2]: inactive
- outcome [7]: inactive
- outcome [8]: inactive
- AC50 [5]: 13.5 µM (active)
- outcome [5]: inactive

Compound: CSc1nc(NC(C)C)nc(NC(C)C)n1
- outcome [10]: inactive
- outcome [2]: inactive
- outcome [7]: inactive
- outcome [8]: inactive
- outcome [5]: inactive

Compound: O=c1ccc(=O)[nH][nH]1
- outcome [1]: inactive
- outcome [3]: inactive
- outcome [5]: inactive

Compound: CCOP(=O)(NC(C)C)Oc1ccc(SC)c(C)c1 (stereo unspecified)
- outcome [1]: inactive
- outcome [2]: inactive
- AC50 [3]: 50 µM (active)
- AC50 [4]: 8.5 µM (active)
- outcome [5]: inactive

Compound: FC(F)C(F)(F)OCC(Cn1cncn1)c1ccc(Cl)cc1Cl (stereo unspecified)
- outcome [2]: inactive
- outcome [3]: inactive

Compound: COP(=O)(OC)OC(Br)C(Cl)(Cl)Br (stereo unspecified)
- outcome [2]: inactive
- outcome [7]: inactive
- outcome [8]: inactive
- outcome [3]: inactive
- outcome [4]: inactive

Compound: CCCOCC(=Nc1ccc(Cl)cc1C(F)(F)F)n1ccnc1
- outcome [6]: inactive
- outcome [10]: inactive
- outcome [2]: inactive
- AC50 [4]: 11.2 µM (active)

Compound: CCC(=O)Nc1ccc(Cl)c(Cl)c1
- AC50 [10]: 23.3 µM (active)
- AC50 [9]: 4.14 µM (active)
- outcome [1]: inactive

Compound: COP(=O)(OC)SCn1c(=O)oc2cc(Cl)cnc21
- outcome [1]: inactive
- outcome [7]: inactive
- outcome [8]: inactive
- outcome [5]: inactive

Compound: CCOP(=O)(OCC)Oc1cc(C)nc(C(C)C)n1
- outcome [2]: inactive
- outcome [3]: inactive
- outcome [4]: inactive
